Measured values taken from PubChem BioAssay AID686978 (National Center for Advancing Translational Sciences (NCATS), 2013).
Where “and” joins values, the source holds several entries; their conditions need not be identical. Equal entries are not always repeated. Among all 420,000 compounds or so, about 64,000 (15%) were called active. Not shown: some 27% with an inconclusive outcome. Calls follow the shape of the dose curve; as a rule, active = well fitted inhibition curve with a large enough effect; inconclusive = small, poorly fitted or top-dose-only effect; inactive = flat fitted curve, though single readings scatter. Only a sample is shown.

Experiment: qHTS for Inhibitors of human tyrosyl-DNA phosphodiesterase 1 (TDP1): qHTS in cells in absence of CPT; also: nearly all actives have a fitted effect of over 55% in size
Conditions: DT40 Tdp1-/- hTDP1 cells, no CPT, ATP luminescence, 48 h; activity change, negative = growth inhibition: at 46.2 µM (top of the series)
In short: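 Chicken DT40 Tdp1-/- cells complemented with human TDP1, screened without camptothecin (DMSO vehicle only), 400 cells/well. Compounds pin-transferred, cells incubated at 37 °C for at least 48 hr. Growth read as ATP-dependent luminescence (CellTiter-Glo, 30 min at RT).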
% is scaled to controls: 0 for no effect and ±100 for the full control effect; potency is read from the fitted curve at half-maximal effect.

Compound | activity change, negative = growth inhibition | Potency
O=S(=O)(Nc1ccccc1Br)c1cccs1 | -16.7% (inactive) | 
C/C(=N/NC(=O)c1cc(Cl)ccc1O)C12CC3CC(CC(C3)C1)C2 | -1.21% (inactive) | 
COc1cc(C(=S)N2CCOCC2)cc(OC)c1OC(=O)c1cc([N+](=O)[O-])cc([N+](=O)[O-])c1 | -7.83% (inactive) | 
COc1ccc(C2C(C#N)=C(/N=C/N3CCOCC3)OC3=C2C(=O)CC(C)(C)C3)cc1OC (stereo not drawn) | -4.9% (inactive) | 
C/C=C\C=C\C(=O)N1CC2(CC(c3cccc(NC(=O)/C(C)=C\C)c3)=NO2)C[C@H]1C(N)=O (stereo partly drawn) | 1.29% (inactive) | 
Cc1ccc(NC(=O)CSc2nnc(-c3cnccn3)n2Cc2ccco2)cc1C | -12.6% (inactive) | 
COc1ccccc1CNc1ncnc2ccc(-c3ccc4c(c3)OCO4)cc12 | -26.4% (inactive) | 
CCN(CC)CCNC(=O)Cn1cnc2sc(C)c(S(=O)(=O)N3CCOCC3)c2c1=O | -4.5% (inactive) | 
CC(=O)Nc1ccc(NC(=O)C2CCCN2S(=O)(=O)c2cccc(C(F)(F)F)c2)cc1 (stereo not drawn) | 8.22% (inactive) | 
O=C(COc1ccc(S(=O)(=O)NCc2ccccc2)cc1)N1CCOCC1 | -18.6% (inactive) | 
Cc1cc(/C=C2/C(=N)N3C(=NC2=O)SN=C3S(C)(=O)=O)c(C)n1-c1ccccc1 | -18.8% (inactive) | 
CC1CCc2c(sc3nc4n(c(=O)c23)CCS4)C1 (stereo not drawn) | -22.7% (inactive) | 
Nc1nnn(CC(=O)N/N=C/c2ccc(O)cc2)n1 | 1.74% (inactive) | 
O=C(Nc1ccccc1)c1nnsc1S(=O)(=O)c1ccc(Cl)cc1 |  | 2.59 µM (active)
CN(Cc1ccc2nsnc2c1)Cc1nc(Cc2cccc(F)c2)no1 | 7.53% (inactive) | 
Cc1nc(N)c(Br)c(C)c1Br | -49.5% (inactive) | 
Cc1ccc(-c2nnc3c4ccccc4c(C)nn23)cc1NC(=O)c1cccc(Br)c1 | -14.7% (inactive) | 
NS(=O)(=O)c1ccc(CCNC(=O)c2ccc(Cl)cc2[N+](=O)[O-])cc1 | -6.5% (inactive) | 
O=C(Cc1ccc(Cl)cc1)Nc1ccc2nn(-c3ccc(Cl)cc3)nc2c1 | -8% (inactive) | 
COc1ccc([N+](=O)[O-])cc1NC(=O)CC1SC(=Nc2cccc(C)c2C)N(/N=C(\C)c2ccc(C)cc2)C1=O (stereo not drawn) | -1.02% (inactive) | 
Cc1occc1C(=O)Nc1cccc(Cn2cccn2)c1 | -25.6% (inactive) | 
CCC(C)CN1CCC(CO)(Cc2ccccc2Cl)CC1 (stereo not drawn) | -7.79% (inactive) | 
C=C1C=C(C(F)F)n2ncc(C(=O)NCCc3ccccc3OC)c2N1 |  | 17.8 µM (active)
O=C(NC1CC2CCCC(C1)N2C(=O)N1CCCCC1)C1CCCCC1 (stereo not drawn) | -8.22% (inactive) | 
COc1ccc(C(=O)Nc2cc(C)ccc2NC(=O)COc2ccccc2)cc1 | -8.06% (inactive) | 
Nc1cccc(OCCCCCOc2cccc(N)c2)c1 |  | 16.4 µM (active)
Cc1cc(NC(=O)CSCc2nc(-c3cccc(Cl)c3)oc2C)no1 | 3.73% (inactive) | 

Compound | activity change, negative = growth inhibition | Potency
COc1ccc(Cn2c(-c3ccc(Cl)cc3)c[n+]3ccccc23)cc1 |  | 1.16 µM (active)
CCc1cc(=O)oc2cc(C)cc(OC(C)C(=O)O)c12 (stereo not drawn) | 6.97% (inactive) | 
COc1ccc(CNS(=O)(=O)c2cc3c4c(c2)CCN4C(=O)CC3)cc1 | -21% (inactive) | 
O=C(NNC(=O)C1CCN(c2ncccn2)CC1)c1ccccc1 | -10% (inactive) | 
CN(C)CCN(C(=O)C1CCCCC1)c1nc2cc3c(cc2s1)OCO3 | -3.74% (inactive) | 
COc1cccc(OCc2nnc3n2N=C(c2ccccc2)C(CC(=O)O)S3)c1 (stereo not drawn) | -1.23% (inactive) | 
Cc1cc(C)n2c(Nc3c(C)cccc3C)c(CCc3ccccc3)nc2n1 |  | 16.4 µM (active)
CC1CC(C)CN(C(=O)CSc2nnc(CSc3ncccn3)n2C)C1 (stereo not drawn) | -7.34% (inactive) | 
CN(C)N=Nc1ccc2nc[nH]c2c1 | -13.4% (inactive) | 
Cc1ccc(NC(=O)C2CCCN2S(=O)(=O)c2cccc3cccnc23)c(C)c1 (stereo not drawn) |  | 18.4 µM (active) and 16.4 µM (active)
CO[C@@H]1CN(C)C(=O)c2cc(NC(=O)C3CC3)ccc2OC[C@H](C)N(C(=O)CN2CCOCC2)C[C@@H]1C | -1.78% (inactive) | 
CCNC(=O)COc1cc(C)c(Br)c(C)c1 | 1.43% (inactive) | 
CCCCn1c(N)c(N(CC(C)C)C(=O)c2cccc(S(=O)(=O)N3CC(C)OC(C)C3)c2)c(=O)[nH]c1=O (stereo not drawn) | -3.62% (inactive) | 
Cc1ccc(OCCCC(=O)Nc2ccc(S(=O)(=O)Nc3cc(C)nc(C)n3)cc2)cc1 |  | inactive
CC(Sc1nnc(CNC(=O)c2ccccc2F)n1C)C(=O)Nc1nccs1 (stereo not drawn) | -15% (inactive) | 
COc1cc(C(=O)NN(CCC#N)C2=NS(=O)(=O)c3ccccc32)cc(OC)c1OC | 2.78% (inactive) | 
CCOc1ccccc1NC(=O)Cn1nnc(C(=O)NCc2cccs2)c1N |  | 130 nM (active) and 51.7 nM (active)
Cc1nc2ccccc2c(=O)n1NC(=O)c1ccccc1 | 8.1% (inactive) | 
CC(C)c1ccc(Cc2nnc(NCCCO)[nH]c2=O)cc1 | -9.08% (inactive) | 
Nc1c(-c2ccc(F)cc2)cnc2ncnn12 | -20.8% (inactive) | 
Cc1ccc(-c2csc(N3CCN(c4cc5c(cc4Cl)nc(-c4ccncc4)n5CCOCCO)CC3)n2)cc1 |  | 29.1 µM (active)
COc1cc(NC(=O)c2cncc(-c3ccc(C#N)cc3)c2)cc(C(=O)Nc2cccc(C(F)(F)F)c2)c1 |  | 10.3 µM (active)
COCC(C)n1c(SCc2ccc(C(=O)OC)o2)nc2ccccc2c1=O (stereo not drawn) |  | 8.2 µM (active)
COc1ccc(COC(=O)N/N=C(\C)CC(=O)Nc2ccc(Cl)cc2)cc1 | -6.88% (inactive) | 
CCOc1cc(/C=N/O)cc(Br)c1OC | -23.1% (inactive) | 
O=C(Nc1cccnc1)c1ccc(Cl)c([N+](=O)[O-])c1 | -18.2% (inactive) | 
